Where “and” joins values, the source holds several entries; their conditions need not be identical. Equal entries are not always repeated. Hit rate of the full screen: of about 16,000 compounds, about 2,600 (16%) were called active. Another 20% or so got no clear call; they are omitted. These entries were drawn from the full list. Values without a mark were called inactive. Calls come from the whole dose curve; as a rule, active = well fitted curve in the direction sought with a large enough effect; inconclusive = small, poorly fitted or top-dose-only effect, or effect the other way; inactive = no such curve, though single readings can be large or run the other way.
What follows are molecules tested against Cytochrome P450 2D6 (Homo sapiens) (UniProt P10635) (assay: Cytochrome panel assay with activity outcomes). Settings: recombinant CYP, pro-luciferin dealkylation, luminescence, p450-cyp2d6; series mostly up to 57.1 µM; activity, negative = inhibition: at the top concentration.
% is set by controls: 0 for no effect and ±100 for the full control effect.

Sequence of Cytochrome P450 2D6 (Homo sapiens) (P10635 whole entry, looked up): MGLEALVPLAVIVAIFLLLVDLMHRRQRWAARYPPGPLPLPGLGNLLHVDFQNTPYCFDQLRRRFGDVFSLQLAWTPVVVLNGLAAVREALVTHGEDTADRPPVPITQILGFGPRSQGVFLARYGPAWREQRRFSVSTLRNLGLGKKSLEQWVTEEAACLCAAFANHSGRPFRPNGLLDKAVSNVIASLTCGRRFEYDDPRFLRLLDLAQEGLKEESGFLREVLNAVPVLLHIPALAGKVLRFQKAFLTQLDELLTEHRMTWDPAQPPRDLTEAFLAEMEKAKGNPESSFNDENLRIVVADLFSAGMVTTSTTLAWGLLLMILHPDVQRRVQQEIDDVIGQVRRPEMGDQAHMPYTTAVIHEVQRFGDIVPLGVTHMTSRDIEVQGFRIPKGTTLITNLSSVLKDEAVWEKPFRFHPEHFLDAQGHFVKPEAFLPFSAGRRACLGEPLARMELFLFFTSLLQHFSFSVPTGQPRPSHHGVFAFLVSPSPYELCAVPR

Row | Compound | activity, negative = inhibition | AC50
1 | C/C(=N\OC(=O)c1ccc(F)cc1)c1nccs1 | – | 12.6 µM (active)
2 | COC(=O)[C@@]1(Cc2ccc(OC)cc2)[C@H]2c3cc(C(=O)N(C)C)[nH]c3C[C@H]2CN1C(=O)c1ccccc1 | -14.8% | –
3 | Cc1nn(Cc2c(Cl)cccc2Cl)c(C)c1NC(=O)c1cnn2c(C(F)F)cc(-c3ccccc3)nc12 | -9.88% | –
4 | CC(C)(C)c1ccc(C(=O)NC(Cc2ccccc2)C(=O)O)cc1 (centres undefined) | 28.5% | –
5 | Cc1ccccc1-c1nc(-n2ccnc2)c2ccccc2n1 | – | 15.8 µM (active)
6 | C[C@@H]1CCC[C@H](C)N1 | 0.216% [at 25.6 µM] | –
7 | CC(C)(C)N1C(=O)[C@H]2[C@@H]3[C@H](O)C=CC(=O)[C@H]3CC[C@H]2C1=O | 7.58% [at 11.4 µM] | –
8 | Cc1ccc(S(=O)(=O)N[C@H]2COC(=O)[C@@H](Cc3ccccc3)NC(=O)[C@@H](C)COC(=O)C/C=C\[C@@H]2C)cc1 | -0.453% [at 11.4 µM] and -0.419% [at 11.4 µM] | –
9 | CCOC(=O)CC(=O)CSc1nc(-c2cccnc2)cc(C)c1C#N | -8.95% | –
10 | COc1cccc2cc(NC(=O)C3CCCCC3)c(=O)oc12 | 5.46% | –
11 | CSC1=N/C(=C\c2ccc(Br)o2)C(=O)S1 | 1.51% | –
12 | CCOC(=O)CC(NC(=O)c1ccc(C)cc1)c1ccc(C)cc1 (centres undefined) | -14.9% | –
13 | CCC(CC)c1nnc(NC(=O)COc2ccc3c(C)cc(=O)oc3c2)s1 | -16.1% | –
14 | CCOC(=O)C(NC(C)=O)C(OC(C)=O)c1cccc(N(CCO)CCO)c1 (centres undefined) | -0.0705% | –
15 | COc1ccc(C2C(C(=O)c3ccco3)=C(O)C(=O)N2Cc2cccnc2)cc1OC (centres undefined) | 29.8% | –
16 | CCOC(=O)c1c(C)[nH]c(C)c1C(=O)COC(=O)c1cccc(S(=O)(=O)N(CC)CC)c1 | – | 17.8 µM (active)
17 | CN(C)c1ccnc(-c2ccccc2C(F)(F)F)n1 | 12.2% | –
18 | COc1ccccc1-c1nc(NCc2ccccc2)c2ccccc2n1 | – | 1.58 µM (active)
19 | COc1ccc(-c2ccc(=O)n(CC(=O)Nc3nnc(C(C)C)s3)n2)cc1OC | 4.75% | –
20 | O=C1CCCC=C1[C@@H](O)C1CCCCC1 | 11.1% [at 11.4 µM] | –
21 | COc1ccc(-c2cnnc(CCCn3ccnc3-c3ccccc3)n2)cc1 | -4.95% [at 11.4 µM] | –
22 | O=C(Nc1ccccc1)N1CCCC(c2nc(-c3ccc(F)cc3)no2)C1 (centres undefined) | -28.6% | –

Row | Compound | activity, negative = inhibition | AC50
23 | Clc1ncccc1-c1nc2ccccc2n1Cc1ccccc1 | -16.7% | –
24 | Cn1cnc([N+](=O)[O-])c1Sc1nc(N)nc2c1ncn2[C@H]1C[C@H](O)[C@@H](CO)O1 | 4.56% [at 11.4 µM] | –
25 | Cc1cccc(-c2noc(-c3cc4ccccc4oc3=O)n2)c1 | -19.7% | –
26 | C[C@H](C(=O)c1ccncc1)c1ccccn1 | -3.93% [at 11.4 µM] | –
27 | O=C(/C=C/c1cccc([N+](=O)[O-])c1)NCCN1CCOCC1 | -0.0015% | –
28 | CSc1ccc2nnc(-c3cccc(F)c3)n2n1 | -6.36% | –
29 | COc1ccc(O[C@H]2C=C[C@@H](c3ccccc3)O[C@@H]2CO/N=C(\C)CCN2CCCc3nc(C)c(C)cc32)cc1 | – | 3.16 µM (active)
30 | COc1ncc2nc(-c3ccc(F)cc3)c(=O)n(C)c2n1 | -2.72% | –
31 | N[C@@H](Cc1[nH]nc2ccccc12)C(=O)O | 3.39% [at 11.4 µM] | –
32 | CC(=O)NCCNc1nc(-c2ccc3c(c2)OCO3)nc2ccccc12 | – | 12.6 µM (active)
33 | CCCC(=O)NNC(=O)Nc1ccccc1 | 0.27% | –
34 | Nc1ccc(S(=O)(=O)c2ccc(NC(=O)c3cccnc3)cc2)cc1 | -2.49% [at 11.4 µM] | –
35 | CCCCCCCCC[n+]1cccc2c3ccccc3ccc21 | – | 0.0708 µM (active)
36 | O=C(O)/C=C\C(=O)Nc1ccc2c(c1)-c1ccccc1C2 | 8.73% [at 11.4 µM] | –
37 | CCN1C(=O)[C@H]2[C@H]3[C@H](O)[C@H](O)C/C(=N/OCC(C)C)[C@H]3CC[C@@H]2C1=O | -6.52% [at 11.4 µM] | –
38 | CCCCNCCOCCOc1ccc(C)cc1[N+](=O)[O-] | – | 2 µM (active)
39 | COc1ccc(CN2CN(c3ccc(Cl)cc3)C(=O)N(n3cnnc3)C2)cc1 | -23.4% | –
40 | COc1cccc(-c2csc(N3CCN(C(=S)Nc4ccccc4)CC3)n2)c1 | -11.1% | –
41 | Oc1cc2c(c(Cl)c1O)CCNC[C@H]2c1ccccc1 | – | 10 µM (active)
42 | C[N+](C)(C)CCCSc1nc2ccccc2[nH]1 | 11.4% [at 11.4 µM] | –
43 | Cc1sc(=NC(=O)c2ccco2)n(C)c1-c1ccc(F)cc1 | 8.56% | –
44 | Fc1ccccc1NC(=S)NCCc1ccccc1 | – | 15.8 µM (active)

Row | Compound | activity, negative = inhibition | AC50
45 | CN(C)/C(CN1CCOCC1)=C1\N=C(c2ccccc2)OC1=O | – | inactive
46 | O=C(c1c[nH]c(=O)n(-c2ccccc2)c1=O)N1CCc2ccccc21 | 1.94% | –
47 | CC1CC2=C(NC(=S)NC2c2ccc(F)cc2)/C(=C/c2ccc(F)cc2)C1 (centres undefined) | -6.34% | –
48 | COc1cc(OC)c2c(c1)C(=O)c1cc(OC)cc(OC)c1C2=O | 10.3% | –
49 | O=C(c1cc(C(F)(F)F)cc(C(F)(F)F)c1)N1CCC2(CC1)CN(Cc1ccccc1)C2 | -0.939% | –
50 | O=C(O)CCCc1ccc2ccccc2c1 | 0.631% [at 11.4 µM] | –
51 | CN(C)CCCN1c2ccccc2Sc2ccc(C(F)(F)F)cc21 | – | 794 nM (active) and 398 nM (active)
52 | Cc1ccc(-n2c(O)cnc2Nc2nc(C)cc(C)n2)cc1 | – | 12.6 µM (active)
53 | Cc1cccc(Oc2coc3cc(OC(=O)c4cccs4)ccc3c2=O)c1 | -22.9% | –
54 | CC(C)(C)c1ccc(O)c(CN(Cc2cc(C(C)(C)C)ccc2O)C2CCCCC2)c1 | – | 0.501 µM (active)
55 | CN1CCN(c2ccnc(-c3ccc(N(C)C)cc3)n2)CC1 | -12.6% | –
56 | CC(=O)c1sc(N)c(C(=O)OC(C)C)c1C | -2.55% | –
57 | Cc1ccc(NC(=O)c2cc(Cl)nc3ccccc23)cc1 | – | 0.178 µM (active)
58 | CCCC[C@H]1C[C@@H]1[C@@H]1N(P(=O)(c2ccccc2)c2ccccc2)C[C@@](O)(c2ccccc2)CC12CC2 | – | 15.8 µM (active)
59 | Cc1nc2cnc(N3CCN(C)CC3)nc2n(Cc2ccc(F)cc2)c1=O | -5.66% | –
60 | CN(C)CCCN=c1c2ccccc2n(C)c2[nH]c(=O)n(C)c(=O)c12 | 13.4% [at 11.4 µM] | –
61 | c1ccc(CN2CCC3(CCCc4ccccc43)CC2)cc1 | – | 0.251 µM (active)
62 | Cc1ccc(NC(=O)NCCCc2ccccc2)cc1 | -26.1% | –
63 | O=S1(=O)C=C(N2CCOCC2)c2ccccc21 | -18.5% | –
64 | COc1ccccc1CNc1ncncc1-c1ccc2c(c1)OCO2 | – | 2.51 µM (active)
